Assay results taken from the supplement of paper PMC4840960.
Structures can show the parent of a compound that is named as a salt. ± gives the standard deviation of the averaged measurements.

System: E18 rat cortical neuron-glia co-culture
Assay: fiber score / MBP score (myelination specific beyond OL differentiation) (ratio); higher = more myelination-specific MBP alignment
Details: 5 µM; treatment time: 8 days (DIV5-DIV13)
In short: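 Reported values are fiber score (continuous MBP fiber length per Olig2+ nucleus) divided by MBP score (thresholded MBP area × intensity per Olig2+ nucleus). They come from primary E18 rat cortical co-cultures treated with library compounds at 1 or 5 µM in myelination medium from DIV5 to DIV13, then fixed in 4 % paraformaldehyde, immunostained for MBP and Olig2 with DAPI, and analysed over four 10X fields per well in duplicate wells.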

Structure (SMILES) | fiber score / MBP score
Fc1cncnc1 [5-fluoropyrimidine] | 0.899
OCc1cccnc1 [Nicotinyl Alcohol] | 0.687
O=c1c(O[C@@H]2O[C@H](CO)[C@@H](O)[C@H](O)[C@H]2O)c(-c2ccc(O)c(O)c2)oc2cc(O)cc(O)c12 [Isoquercitrin] | 0.826
CC(=O)CCCCn1c(=O)c2c(ncn2C)n(C)c1=O [Pentoxifylline] | 0.839 ± 0.17
C[C@]12CC[C@@H]3c4ccc(OS(=O)(=O)O)cc4CC[C@H]3[C@@H]1CCC2=O [Estrone sulfate] | 1.16
Nc1nc2ccc(Cl)cc2c2nc(-c3ccco3)nn12 | 0.773
CN(C)[C@@H]1C(O)=C(C(N)=O)C(=O)[C@@]2(O)C(O)=C3C(=O)c4c(O)ccc(Cl)c4[C@@H](O)[C@H]3C[C@@H]12 [Demeclocycline] | 0.666
CC(=O)N1CCN(c2ccc(OCC3COC(Cn4ccnc4)(c4ccc(Cl)cc4Cl)O3)cc2)CC1 (stereo not drawn) [Ketoconazole] | 0.267
CNCCC=C1c2ccccc2CCc2ccccc21 [Nortriptyline] | 1.93
COc1ccccc1N1CCN(CCCNc2cc(=O)n(C)c(=O)n2C)CC1 [Urapidil] | 0.799
O=C(NCCO[N+](=O)[O-])c1cccnc1 [Nicorandil] | 1.17
CN1CC(=O)N2[C@H](c3ccc4c(c3)OCO4)c3[nH]c4ccccc4c3C[C@@H]2C1=O [Tadalafil] | 0.74
CN(C)CCCC1(c2ccc(F)cc2)OCc2cc(C#N)ccc21 (stereo not drawn) [Citalopram] | 0.571 ± 0.19
O=C(O)CCCc1ccccc1 [4-Phenylbutyric acid] | 0.747
CCCc1cc(=O)[nH]c(=S)[nH]1 [Propylthiouracil] | 0.854
CC[C@@H](CO)NCCN[C@@H](CC)CO [Ethambutol] | 0.753
COC(=O)C1=C(C)NC(C)=C(C(=O)OC)C1c1ccccc1[N+](=O)[O-] [Nifedipine] | 0.919
Cn1cnc([N+](=O)[O-])c1Sc1ncnc2[nH]cnc12 [Azathioprine] | 0.822
CC(C(O)c1ccc(O)cc1)N1CCC(Cc2ccccc2)CC1 (stereo not drawn) [Ifenprodil] | 0.136
CC1=C(C(=O)O)N2C(=O)[C@@H](NC(=O)[C@H](N)c3ccccc3)[C@H]2SC1 [Cephalexin] | 0.986

Structure (SMILES) | fiber score / MBP score
Clc1ccc2nsnc2c1NC1=NCCN1 [Tizanidine] | 0.443
Cc1cccc(C)c1OCC(C)N (stereo not drawn) [Mexiletine] | 0.965
CCN1CCCC1CNC(=O)c1cc(S(N)(=O)=O)ccc1OC (stereo not drawn) [Sulpiride] | 0.751
Nc1ccc(O)c(C(=O)O)c1 [Mesalamine] | 0.63
C[C@H]1c2cccc(O)c2C(=O)C2=C(O)[C@]3(O)C(=O)C(C(N)=O)=C(O)[C@@H](N(C)C)[C@@H]3[C@@H](O)[C@@H]21 [Doxycycline] | 0.815
Cc1ccc(S(=O)(=O)NC(=O)NN2CCCCCC2)cc1 [Tolazamide] | 0.729
CCC1=C(C)CN(C(=O)NCCc2ccc(S(=O)(=O)NC(=O)N[C@H]3CC[C@H](C)CC3)cc2)C1=O [Glimepiride] | 0.96
O=C(O)c1cc(/N=N/c2ccc(S(=O)(=O)Nc3ccccn3)cc2)ccc1O [Sulfasalazine] | 1.17
CN1CCC(=C2c3ccccc3CC(=O)c3sccc32)CC1 [Ketotifen] | 0.58
CC1(C)O[C@@H]2C[C@H]3[C@@H]4CCC5=CC(=O)C=C[C@]5(C)[C@@]4(F)[C@@H](O)C[C@]3(C)[C@]2(C(=O)CO)O1 [Triamcinolone Acetonide] | 1.32
Cc1c(O)c(=O)ccn1C [Deferiprone] | 0.731
COc1cc(Cc2cnc(N)nc2N)cc(OC)c1OC [Trimethoprim] | 1.18
CC(=O)OCC(=O)[C@@]1(O)CC[C@H]2[C@@H]3CCC4=CC(=O)C=C[C@]4(C)[C@H]3[C@@H](O)C[C@@]21C [Prednisolone acetate] | 0.704
Cn1c(=O)c2nc[nH]c2n(C)c1=O [Theophylline] | 0.671
CCCc1nc2c(C)cc(-c3nc4ccccc4n3C)cc2n1Cc1ccc(-c2ccccc2C(=O)O)cc1 [Telmisartan] | 0.799
CCC(C)n1ncn(-c2ccc(N3CCN(c4ccc(OCC5COC(Cn6cncn6)(c6ccc(Cl)cc6Cl)O5)cc4)CC3)cc2)c1=O (stereo not drawn) [Itraconazole] | 0.918
CNC[C@H](O)c1ccc(O)c(O)c1 [Epinephrine] | 3.29
COc1cc(N)c(Cl)cc1C(=O)NC1CCN(CCCOc2ccc(F)cc2)CC1OC (stereo not drawn) [Cisapride] | 0.515
NC(=O)c1cnccn1 [Pyrazinamide] | 0.862

System: E18 rat cortical neuron-glia co-culture
Assay: myelination (MBP fiber length per Olig2+ nucleus), % of 1 µM DAPT response (DMSO = 0) (% of DAPT); higher = more myelination, active = 50 or more
Details: 1 µM; treatment time: 8 days (DIV5-DIV13)
In short: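 Rat cortical co-cultures from E18 tissue were dissociated with papain and plated at 20,000 cells/well on 96-well plates coated with poly-d-lysine/laminin. From DIV5 to DIV13, library compounds were added at 1 or 5 µM in myelination medium. After fixation in 4 % paraformaldehyde, cultures were immunostained for MBP and Olig2 and counterstained with DAPI, and four 10X fields were analysed in each of duplicate wells. The myelination value is the length of continuous straight MBP fibers per Olig2+ nucleus, normalised so that 0.1 % DMSO is 0 and a 1 µM positive control is 100.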

Structure (SMILES) | myelination
Fc1cncnc1 [5-fluoropyrimidine] | -17.3 (inactive)
OCc1cccnc1 [Nicotinyl Alcohol] | -10.3 (inactive)
O=c1c(O[C@@H]2O[C@H](CO)[C@@H](O)[C@H](O)[C@H]2O)c(-c2ccc(O)c(O)c2)oc2cc(O)cc(O)c12 [Isoquercitrin] | 1.55 (inactive)
CC(=O)CCCCn1c(=O)c2c(ncn2C)n(C)c1=O [Pentoxifylline] | -4.66 (inactive)
C[C@]12CC[C@@H]3c4ccc(OS(=O)(=O)O)cc4CC[C@H]3[C@@H]1CCC2=O [Estrone sulfate] | 3.23 (inactive)
Nc1nc2ccc(Cl)cc2c2nc(-c3ccco3)nn12 | -37.8 (inactive)
CN(C)[C@@H]1C(O)=C(C(N)=O)C(=O)[C@@]2(O)C(O)=C3C(=O)c4c(O)ccc(Cl)c4[C@@H](O)[C@H]3C[C@@H]12 [Demeclocycline] | -3.29 (inactive)
CC(=O)N1CCN(c2ccc(OCC3COC(Cn4ccnc4)(c4ccc(Cl)cc4Cl)O3)cc2)CC1 (stereo not drawn) [Ketoconazole] | -0.358 (inactive)
CNCCC=C1c2ccccc2CCc2ccccc21 [Nortriptyline] | -1.74 (inactive)
COc1ccccc1N1CCN(CCCNc2cc(=O)n(C)c(=O)n2C)CC1 [Urapidil] | -28.5 (inactive)
O=C(NCCO[N+](=O)[O-])c1cccnc1 [Nicorandil] | -8.12 (inactive)
CN1CC(=O)N2[C@H](c3ccc4c(c3)OCO4)c3[nH]c4ccccc4c3C[C@@H]2C1=O [Tadalafil] | -45.7 (inactive)
CN(C)CCCC1(c2ccc(F)cc2)OCc2cc(C#N)ccc21 (stereo not drawn) [Citalopram] | -18.2 (inactive)
O=C(O)CCCc1ccccc1 [4-Phenylbutyric acid] | 10.1 (inactive)
CCCc1cc(=O)[nH]c(=S)[nH]1 [Propylthiouracil] | -9.29 (inactive)
CC[C@@H](CO)NCCN[C@@H](CC)CO [Ethambutol] | -5.28 (inactive)
COC(=O)C1=C(C)NC(C)=C(C(=O)OC)C1c1ccccc1[N+](=O)[O-] [Nifedipine] | -18.3 (inactive)
Cn1cnc([N+](=O)[O-])c1Sc1ncnc2[nH]cnc12 [Azathioprine] | -10.3 (inactive)
CC(C(O)c1ccc(O)cc1)N1CCC(Cc2ccccc2)CC1 (stereo not drawn) [Ifenprodil] | -70.3 (inactive)
CC1=C(C(=O)O)N2C(=O)[C@@H](NC(=O)[C@H](N)c3ccccc3)[C@H]2SC1 [Cephalexin] | -2.86 (inactive)

Structure (SMILES) | myelination
Clc1ccc2nsnc2c1NC1=NCCN1 [Tizanidine] | -26.5 (inactive)
Cc1cccc(C)c1OCC(C)N (stereo not drawn) [Mexiletine] | 8.19 (inactive)
CCN1CCCC1CNC(=O)c1cc(S(N)(=O)=O)ccc1OC (stereo not drawn) [Sulpiride] | -10.3 (inactive)
Nc1ccc(O)c(C(=O)O)c1 [Mesalamine] | -20.4 (inactive)
C[C@H]1c2cccc(O)c2C(=O)C2=C(O)[C@]3(O)C(=O)C(C(N)=O)=C(O)[C@@H](N(C)C)[C@@H]3[C@@H](O)[C@@H]21 [Doxycycline] | -18.2 (inactive)
Cc1ccc(S(=O)(=O)NC(=O)NN2CCCCCC2)cc1 [Tolazamide] | -15.6 (inactive)
CCC1=C(C)CN(C(=O)NCCc2ccc(S(=O)(=O)NC(=O)N[C@H]3CC[C@H](C)CC3)cc2)C1=O [Glimepiride] | -3.14 (inactive)
O=C(O)c1cc(/N=N/c2ccc(S(=O)(=O)Nc3ccccn3)cc2)ccc1O [Sulfasalazine] | -11.7 (inactive)
CN1CCC(=C2c3ccccc3CC(=O)c3sccc32)CC1 [Ketotifen] | -0.199 (inactive)
CC1(C)O[C@@H]2C[C@H]3[C@@H]4CCC5=CC(=O)C=C[C@]5(C)[C@@]4(F)[C@@H](O)C[C@]3(C)[C@]2(C(=O)CO)O1 [Triamcinolone Acetonide] | 5.47 (inactive)
Cc1c(O)c(=O)ccn1C [Deferiprone] | -11.3 (inactive)
COc1cc(Cc2cnc(N)nc2N)cc(OC)c1OC [Trimethoprim] | -9.76 (inactive)
CC(=O)OCC(=O)[C@@]1(O)CC[C@H]2[C@@H]3CCC4=CC(=O)C=C[C@]4(C)[C@H]3[C@@H](O)C[C@@]21C [Prednisolone acetate] | -5.64 (inactive)
Cn1c(=O)c2nc[nH]c2n(C)c1=O [Theophylline] | -7.88 (inactive)
CCCc1nc2c(C)cc(-c3nc4ccccc4n3C)cc2n1Cc1ccc(-c2ccccc2C(=O)O)cc1 [Telmisartan] | -7.37 (inactive)
CCC(C)n1ncn(-c2ccc(N3CCN(c4ccc(OCC5COC(Cn6cncn6)(c6ccc(Cl)cc6Cl)O5)cc4)CC3)cc2)c1=O (stereo not drawn) [Itraconazole] | 8.72 (inactive)
CNC[C@H](O)c1ccc(O)c(O)c1 [Epinephrine] | 2.28 (inactive)
COc1cc(N)c(Cl)cc1C(=O)NC1CCN(CCCOc2ccc(F)cc2)CC1OC (stereo not drawn) [Cisapride] | -1.62 (inactive)
NC(=O)c1cnccn1 [Pyrazinamide] | -16.4 (inactive)
